# Experimental data from PubChem BioAssay AID1159580 (chemical genetic matrix, 2015).
# Screen size: about 5,500 compounds; about 2,000 (36%) were called active. Roughly 18% stayed inconclusive and do not appear here. Some of the results follow. Values without a mark were called inactive. Cut-off read from the data, not from the text of the source: active = normalized growth mostly below about 0.91 (no sharp cut-off); inconclusive = no clear call, values can overlap the other calls; inactive = mostly above about 0.92.
# Test: chemical genetic growth profiling, strain panel (AID 1159580);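 note: tested at 20 µM; growth read once vehicle control cultures reached saturation at 30 °C; 1 = growth at the plate median or of vehicle wells; lower values mean less growth of the strain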
# Details: growth OD
# [1] = S. cerevisiae deletion strains, locus YAL040C, strain CLN3, stronger effect = lower value
# [2] = S. cerevisiae deletion strains, locus YCL061C, strain MRC1 (second series), stronger effect = lower value
# [3] = S. cerevisiae deletion strains, locus YDR363W, strain ESC2, stronger effect = lower value
# [4] = S. cerevisiae deletion strains, locus YER002W, strain NOP16, stronger effect = lower value
# [5] = S. cerevisiae deletion strains, locus YGR229C, strain SMI1, stronger effect = lower value
# [6] = S. cerevisiae deletion strains, locus YMR263W, strain SAP30, stronger effect = lower value
# [7] = S. cerevisiae deletion strains, locus YMR307W, strain GAS1, stronger effect = lower value
# [8] = S. cerevisiae deletion strains, locus YNL128W, strain TEP1, stronger effect = lower value
# [9] = S. cerevisiae deletion strains, locus YNL153C, strain GIM3, stronger effect = lower value
# [10] = S. cerevisiae deletion strains, locus YNL175C, strain NOP13, stronger effect = lower value
# [11] = S. cerevisiae deletion strains, locus YNL197C, strain WHI3, stronger effect = lower value
# [12] = S. cerevisiae deletion strains, locus YNL224C, strain SQS1, stronger effect = lower value
# [13] = S. cerevisiae deletion strains, locus YOR083W, strain WHI5 (second series), stronger effect = lower value
# [14] = S. cerevisiae deletion strains, locus YDR150W, strain NUM1, stronger effect = lower value
# [15] = S. cerevisiae deletion strains, locus YGR078C, strain PAC10, stronger effect = lower value
# [16] = S. cerevisiae deletion strains, locus YPL055C, strain LGE1, stronger effect = lower value
# [17] = S. cerevisiae deletion strains, locus YAL013W, strain DEP1, stronger effect = lower value
# [18] = S. cerevisiae deletion strains, locus YBR229C, strain ROT2, stronger effect = lower value
# [19] = S. cerevisiae deletion strains, locus YDL101C, strain DUN1, stronger effect = lower value
# [20] = S. cerevisiae deletion strains, locus YEL061C, strain CIN8, stronger effect = lower value
# [21] = S. cerevisiae deletion strains, locus YHR030C, strain SLT2, stronger effect = lower value
# [22] = S. cerevisiae deletion strains, locus YHR087W, strain rtc3, stronger effect = lower value
# [23] = S. cerevisiae deletion strains, locus YJL187C, strain SWE1, stronger effect = lower value
# [24] = S. cerevisiae deletion strains, locus YJR043C, strain POL32, stronger effect = lower value
# [25] = S. cerevisiae deletion strains, locus YJR075W, strain HOC1, stronger effect = lower value
# [26] = S. cerevisiae deletion strains, locus YKL190W, strain CNB1, stronger effect = lower value
# [27] = S. cerevisiae deletion strains, locus YLR039C, strain RIC1, stronger effect = lower value
# [28] = S. cerevisiae deletion strains, locus YLR058C, strain SHM2 (second series), stronger effect = lower value
# [29] = S. cerevisiae deletion strains, locus YLR085C, strain ARP6, stronger effect = lower value
# [30] = S. cerevisiae deletion strains, locus YLR262C, strain YPT6, stronger effect = lower value
# [31] = S. cerevisiae deletion strains, locus YML094W, strain GIM5, stronger effect = lower value
# [32] = S. cerevisiae deletion strains, locus YMR219W, strain ESC1, stronger effect = lower value
# [33] = S. cerevisiae deletion strains, locus YNL298W, strain CLA4 (second series), stronger effect = lower value
# [34] = S. cerevisiae deletion strains, locus YNL322C, strain KRE1, stronger effect = lower value
# [35] = S. cerevisiae deletion strains, locus YNR030W, strain Alg12, stronger effect = lower value
# [36] = S. cerevisiae deletion strains, locus YPL241C, strain CIN2, stronger effect = lower value
# [37] = S. cerevisiae deletion strains, locus YPR135W, strain CTF4, stronger effect = lower value
compound,measurement,setting,value
CC(C)C[C@H](NC(=O)[C@H](O)[C@H](N)Cc1ccccc1)C(=O)O,normalized growth,[1],0.978
same,normalized growth,[2],1
same,normalized growth,[3],1.03
same,normalized growth,[4],1.03
same,normalized growth,[5],1
same,normalized growth,[6],0.994
same,normalized growth,[7],0.986
same,normalized growth,[8],0.981
same,normalized growth,[9],0.986
same,normalized growth,[10],0.999
same,normalized growth,[11],1
same,normalized growth,[12],0.99
same,normalized growth,[13],1.03
CC(C)C[C@H](NC(=O)[C@@H](O)[C@H](N)Cc1ccccc1)C(=O)O,normalized growth,[1],1.05
same,normalized growth,[2],1.01
same,normalized growth,[14],1.03
same,normalized growth,[3],0.994
same,normalized growth,[4],1.02
same,normalized growth,[15],0.998
same,normalized growth,[9],1.03
same,normalized growth,[10],0.997
same,normalized growth,[11],0.996
same,normalized growth,[12],1.01
same,normalized growth,[13],0.989
same,normalized growth,[16],1.02
CCO/C=C1\SC(=S)N(CCc2ccccc2)C1=O,normalized growth,[17],0.969
same,normalized growth,[18],0.898 (active)
same,normalized growth,"S. cerevisiae deletion strains, locus YCL061C, strain MRC1, stronger effect = lower value",0.882 (active)
same,normalized growth,[19],0.973
same,normalized growth,[14],0.986
same,normalized growth,[20],0.66 (active)
same,normalized growth,[15],0.919 (active)
same,normalized growth,[5],0.893 (active)
same,normalized growth,[21],0.149 (active)
same,normalized growth,[22],0.847 (active)
same,normalized growth,[23],0.897 (active)
same,normalized growth,[24],0.961
same,normalized growth,[25],0.843 (active)
same,normalized growth,[26],0.736 (active)
same,normalized growth,[27],0.166 (active)
same,normalized growth,[28],0.898 (active)
same,normalized growth,[29],0.181 (active)
same,normalized growth,[30],0.193 (active)
same,normalized growth,[31],0.882
same,normalized growth,[32],0.906 (active)
same,normalized growth,[6],0.962
same,normalized growth,[9],0.936
same,normalized growth,[33],0.561 (active)
same,normalized growth,[34],0.926 (active)
same,normalized growth,[35],0.929
same,normalized growth,[16],0.975
same,normalized growth,[36],0.969
same,normalized growth,[37],0.305 (active)
COc1ccc(OC)c(S(=O)(=O)Nc2ccc(C#N)cc2)c1,normalized growth,[17],0.978
same,normalized growth,[18],1.01
same,normalized growth,[19],1
same,normalized growth,[14],0.998
same,normalized growth,[20],1.02
same,normalized growth,[15],1.02
same,normalized growth,[5],1
same,normalized growth,[21],1.01
same,normalized growth,[22],1.01
same,normalized growth,[23],1
same,normalized growth,[24],0.989
same,normalized growth,[25],1.01
same,normalized growth,[26],0.996
same,normalized growth,[27],0.993
same,normalized growth,[28],1
same,normalized growth,[29],1.04
same,normalized growth,[30],0.953
same,normalized growth,[31],1.03
same,normalized growth,[32],1
same,normalized growth,[6],0.997
same,normalized growth,[7],1.05
same,normalized growth,[9],0.998
same,normalized growth,[33],1
same,normalized growth,[34],0.993
same,normalized growth,[35],1.02
same,normalized growth,[16],1.02
same,normalized growth,[36],1.02
same,normalized growth,[37],0.951
Cc1ccc(OS(=O)(=O)c2ccc(C#N)cc2)c(Br)c1,normalized growth,[17],0.954
same,normalized growth,[18],1
same,normalized growth,[19],0.954
same,normalized growth,[14],0.973
same,normalized growth,[20],0.934
same,normalized growth,[15],0.976
same,normalized growth,[21],0.62 (active)
same,normalized growth,[23],1.02
same,normalized growth,[24],0.979
same,normalized growth,[25],0.953
same,normalized growth,[27],0.712 (active)
same,normalized growth,[28],0.997
same,normalized growth,[29],0.784
same,normalized growth,[30],0.796 (active)
same,normalized growth,[31],0.957
same,normalized growth,[32],0.985
same,normalized growth,[6],0.966
same,normalized growth,[8],0.969
same,normalized growth,[9],0.96
same,normalized growth,[33],0.881
same,normalized growth,[34],0.981
same,normalized growth,[35],0.918
same,normalized growth,"S. cerevisiae deletion strains, locus YOL006C, strain TOP1, stronger effect = lower value",0.765
same,normalized growth,[16],0.936
same,normalized growth,[36],0.927
same,normalized growth,[37],0.628 (active)
same,normalized growth,"S. cerevisiae strains, strain wild type, stronger effect = lower value",0.907 (active)
